High-throughput results from PubChem.
Only some compounds are listed: those with a hit (about 0.9% of all), similar ones and a draw of the others.
TR-FRET SRC-2 ct – TR-FRET artefact, counter-screen to PPARgamma/SRC-2 agonist assay; active compounds read high; TR-FRET ratio at 8 µM; hit rate 0.4% among 200,000
PPARg SRC3 recr – PPARgamma-driven SRC-3 recruitment agonism | activation, % at 8 µM | biochemical PPARgamma/SRC-3 coactivator recruitment assay | P37231 | hit rate 0.26% among 200,000; in the data active = activation above about 23%;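 note: 0% = DMSO and 100% = reference agonist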
PPARg SRC-2 ag – promotes SRC-2 coactivator recruitment by human PPARgamma | P37231 | PPARgamma LBD-SRC-2 recruitment, biochemical | activation, % at 8 µM | hit rate 0.34% among 200,000; in the data active = activation above about 22%;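 note: 0% = vehicle and 100% = reference agonist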
SRC3 TRFRET art – flags TR-FRET format artefacts in PPARgamma SRC-3 recruitment agonist screen | TR-FRET artefact counter-screen, PPARgamma/SRC-3 format; active compounds read high | TR-FRET ratio at 8 µM | hit rate 0.39% among 99,000 | AID 1048
SRC1 TRFRET art – flags TR-FRET format artefacts in PPARgamma SRC-1 recruitment agonist screen; TR-FRET detection artefact counter-screen, emission ratio; active compounds read high; TR-FRET ratio at 8 µM; hit rate 0.34% among 99,000; AID 1051; in the data active = TR-FRET ratio above about 2300
PPARg SRC1 recr – PPARgamma-driven SRC-1 recruitment agonism; PPARgamma-SRC-1 coactivator recruitment biochemical assay; activation, % at 8 µM; hit rate 0.41% among 200,000; in the data active = activation above about 19%;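 note: 0% = DMSO and 100% = reference agonist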
PPARg SRC2 conf – confirmation of agonists of SRC-2 recruitment by human PPARgamma; AID 1297; activation, % at 8 µM; shares compounds with PPARg SRC3 recr; hit rate 52% among 790; biochemical SRC-2 recruitment by PPARgamma; in the data active = activation above about 22%;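 note: 0% = vehicle alone and 100% = reference agonist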
PPARg SRC1 ag – human PPARgamma SRC-1 recruitment agonism, confirmation. hit rate 43% among 790. activation, % at 8 µM. PPARgamma–SRC-1 coactivator recruitment biochemical assay. AID 1300. shares compounds with PPARg SRC3 recr; in the data active = activation above about 20%;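 note: 0% = vehicle wells and 100% = reference agonist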
PPARg SRC3 ag – human PPARgamma SRC-3 recruitment agonism, confirmation | hit rate 29% among 790 | biochemical PPARgamma-SRC-3 coactivator recruitment, agonist mode | activation, % at 8 µM | AID 1301 | shares compounds with PPARg SRC3 recr; in the data active = activation above about 24%;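 note: 0% = vehicle wells and 100% = reference agonist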
Active calls of the source: *; . = not tested or not shown. Cut-off read from the data, not from the text of the source, unless noted: active = TR-FRET ratio above about 2000; inactive = the rest.

SMILES	TR-FRET SRC-2 ct	PPARg SRC3 recr	PPARg SRC-2 ag	SRC3 TRFRET art	SRC1 TRFRET art	PPARg SRC1 recr	PPARg SRC2 conf	PPARg SRC1 ag	PPARg SRC3 ag
CSc1n[nH]c(NCc2cccs2)n1	1475	5	1	.	.	-2	.	.	.
CCCCc1ccc(NS(=O)(=O)c2cccs2)cc1	1188	9	-12	.	.	-3	.	.	.
O=S(=O)(c1ccc(Cl)cc1)N1CCCC1c1nc(-c2ccc(Cl)cc2)no1 (configuration not stated)	1734	11	3	.	.	5	.	.	.
S=c1[nH]c(-c2ccc(Cl)cc2)cs1	1997*	17	30*	2141*	2339*	27*	27*	19	17
CC1(O)N(CCC(=O)Nc2cccc(F)c2)C(=O)OC12CCCCC2 (configuration not stated)	1657	4	-6	1702	1756	4	.	.	.
Cc1nnc(NC(=O)c2cccc(S(=O)(=O)N3CCc4ccccc43)c2)s1	1519	11	9	.	.	8	.	.	.
CCOc1ccccc1N1CCN(c2nc(N)c(C#N)c(CC#N)c2C#N)CC1	1666	29*	16	.	.	8	3	1	2
COc1cc(/C=C(\C#N)C(=O)Nc2cccc3ncccc23)cc(OC)c1OC	1527	24*	10	1573	1866	9	3	10	13
Cn1c(=O)cc(SCC(=O)N2CCN(c3ccccc3)CC2)c2ccccc21	2466*	40*	47*	.	.	34*	40*	28*	29*
CC(C)COC(=O)CNc1n[nH]c(=S)[nH]c1=O	2814*	86*	63*	.	.	52*	78*	58*	52*
CNC(=S)N1N=C(c2ccc(C)cc2)CC1c1ccc(OC)c(OC)c1 (configuration not stated)	1450	1	-1	1440	1680	0	.	.	.
COc1cccc(C2C(C(=O)c3cc4ccccc4o3)=C(O)C(=O)N2c2cc(C)on2)c1OC (configuration not stated)	2593*	69*	45*	.	.	50*	36*	28*	25*
Cc1c(C(=O)/C=C/c2cccs2)oc2ccc(F)cc12	2116*	24	14	.	.	28*	11	9	7
COc1cccc(NC(=O)CSc2c3c(nc4ccccc24)CCCC3)c1	1718	13	21	2050	2392*	21*	22*	17	15
C(=N\Nc1nc2ccccc2[nH]1)/c1cccs1	1564	28*	10	.	.	15	10	11	7
CCOC(=O)c1c(N)sc(=S)c2c1CCC2	2147*	34*	27*	.	.	19*	6	6	6
COc1cccc(-c2cc3c(=O)n(-c4ccccc4)c(=S)[nH]c3s2)c1	1988*	21	31*	.	.	23*	19	16	16
C=CCn1c(NC(C)c2cc(Cl)ccc2O)nc2ccccc21 (configuration not stated)	1650	28*	27*	.	.	41*	19	32*	31*
COc1cc(-c2nc3ccccc3s2)ccc1O	2089*	31*	30*	.	.	23*	30*	33*	23
CSc1nc2ccc(NS(=O)(=O)c3cccc(Cl)c3Cl)cc2s1	1648	-2	8	1462	1557	1	.	.	.
COc1cccc(C2C(C(=O)c3ccc(C)o3)=C(O)C(=O)N2CCCN(C)C)c1 (configuration not stated)	1772	8	7	.	.	0	.	.	.
CC1=NOC(=O)/C1=C\c1ccc(-c2ccccc2Br)o1	3893*	51*	118*	3608*	4294*	82*	79*	61*	58*
O=C(NCc1ccccn1)c1cc(-c2ccccc2)nc2ccccc12	1426	-3	6	1462	1648	-4	.	.	.
COc1cc(NC(=O)c2cc3c(=O)n(C)c4ccccc4c3n2C)cc(OC)c1OC	1684	28*	11	.	.	22*	7	5	4
O=C(O)CCc1ccc(-c2ccc(Br)cc2)o1	2456*	62*	42*	.	.	28*	26*	16	20
SMILES	TR-FRET SRC-2 ct	PPARg SRC3 recr	PPARg SRC-2 ag	SRC3 TRFRET art	SRC1 TRFRET art	PPARg SRC1 recr	PPARg SRC2 conf	PPARg SRC1 ag	PPARg SRC3 ag
CNC(=S)N1N=C(c2ccc(C)cc2)CC1c1ccc(OC)cc1 (configuration not stated)	1903	11	11	.	.	11	.	.	.
COC(=O)/C=C/CSC1=N/C(=C/c2ccc(-n3cncn3)cc2)C(=O)N1	1627	2	8	.	.	2	.	.	.
COc1ccc(CCn2c(-c3ccc(Cl)cc3)n[nH]c2=S)cc1OC	1399	8	5	1596	1922	4	.	.	.
COCCCNC(=S)NC1CC2CCCC(C1)N2Cc1ccco1 (configuration not stated)	1497	1	5	.	.	2	.	.	.
COc1ccc(C2=NN(C(=S)Nc3ccccc3)C(c3ccccc3)C2)cc1 (configuration not stated)	1723	5	2	1746	1987	5	.	.	.
CCOC(=O)N1CCC(NC(=O)CSc2cc(=O)n(C)c3ccccc23)CC1	2545*	48*	49*	.	.	47*	40*	26*	25*
CCOc1ccccc1-c1c2cc(O)c(=O)cc-2oc2cc(O)c(O)cc12	1524	6	17	1809	1827	4	.	.	.
CCN1CCCC1CNC(=O)CSc1cc(=O)n(CC)c2ccccc12 (configuration not stated)	2187*	42*	26*	.	.	23*	27*	15	18
Cc1ccc(S(=O)(=O)N(c2nc(NC(C)C)nc(NC(C)C)n2)n2cnnc2)cc1	1703	1	24*	1525	1915	10	6	4	2
Cc1nc2sc(-c3ccccc3)cc2c(=O)n1/N=C/N(C)C	1645	0	3	1766	1907	6	.	.	.
Cc1cc2nc(-c3ccc(SCC(=O)Nc4ccc(S(=O)(=O)N5CCCC5)cc4)nc3)[nH]c2cc1C	3000*	20	39*	3472*	3103*	31*	79*	62*	50*
N#Cc1c(N)nc2c3c(sc(=N)c2c1N)NC(=O)CC3c1ccccc1 (configuration not stated)	2053*	26*	20	.	.	27*	5	5	8
O=C(c1ccc(Cn2c(=S)[nH]c3cc4c(cc3c2=O)OCO4)cc1)N1CCN(c2ccccc2)CC1	1767	2	-1	1780	2110	18	.	.	.
Cn1c(N/N=C/c2c[nH]c3ccccc23)nc2ccccc21	1730	4	24*	.	.	18	12	6	8
CCN(CC)c1ccc(NC(=O)c2cnn(CC)c2)cc1	1842	27*	22*	.	.	12	-2	-4	0
COc1cccc(CC2(CO)CCCN(CC3=Cc4cc(Cl)ccc4OC3)C2)c1 (configuration not stated)	1495	2	-1	1546	1840	3	.	.	.
O=C(c1cc2c(s1)-c1ccccc1OC2)N1CCN(c2ccccn2)CC1	2008*	30*	22*	.	.	30*	34*	30*	20
